Experimental data from the supplement of paper PMC10127200.
Counter-ions that a name gives are not always drawn.

Experiments:
Test in all cases: Euclidean distance of Cell Painting phenotypic profile (signed KS, 77 features) to DMSO centroid (dimensionless distance); higher = stronger phenotypic change vs DMSO (phenoactivity)
Conditions in all cases: 48 h; 5 or 10 uM (library dependent)
786-O = test system: 786-O
In short: (§1)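 Five cancer lines, together with a healthy fibroblast line, received library compounds for 48 h at a library-dependent 10 or 5 uM and 0.1% DMSO final. Harmony then derived 77 features from confocal 20X images (9 fields/well) of the stained cells, scoring each as a signed Kolmogorov-Smirnov statistic against same-plate vehicle wells. After plate-position correction, correlation weighting and replicate averaging at the top dose, phenoactivity was taken as each profile's Euclidean distance to the median vehicle profile.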

A549 = test system: A549
In short: as §1

DU145 = test system: DU145
In short: as §1

FB = test system: FB
In short: as §1

HEPG2 = test system: HEPG2
In short: as §1

OVCAR4 = test system: OVCAR4
In short: as §1

| SMILES | Euclidean distance (786-O) | Euclidean distance (A549) | Euclidean distance (DU145) | Euclidean distance (FB) | Euclidean distance (HEPG2) | Euclidean distance (OVCAR4) |
| --- | --- | --- | --- | --- | --- | --- |
| [O-][n+]1ccccc1[S-].[O-][n+]1ccccc1[S-].[Zn+2] [Zinc Pyrithione] | 6.27 | 4.94 | 7.6 | 6.01 | 5.34 | 6.33 |
| CCC12C=CCN3CC[C@@]4(c5ccc(OC)cc5N(C)[C@H]4[C@@](O)(C(=O)OC)[C@@H]1OC(C)=O)[C@@H]32 (stereo partly specified) [Vindoline] | 1.01 | 0.491 | 0.771 | 0.943 | 0.607 | 0.946 |
| C=C(C)[C@H]1Cc2c(ccc3c2O[C@@H]2COc4cc(OC)c(OC)cc4[C@@H]2C3=O)O1 [Rotenone (Barbasco)] | 2.48 | 2.97 | 3.54 | 2.77 | 2.94 | 2.89 |
| CN(C)Cc1c[nH]c2ccccc12 [Gramine] | 1.2 | 0.885 | 1.29 | 0.772 | 0.674 | 1.45 |
| C[C@H]1CC(=O)C[C@@H]2CC[C@H]3[C@@H]4CC[C@H](O)[C@@]4(C)CC[C@@H]3[C@]21C [Mesterolone] | 1.38 | 1.27 | 1.33 | 1.08 | 0.446 | 0.883 |
| NC(=O)CN1CC(O)CC1=O (stereo unspecified) [Oxiracetam] | 1.07 | 0.677 | 0.989 | 1.39 | 0.778 | 0.764 |
| CC[C@H]1[C@@H]2C[C@H]3[C@@H]4N(C)c5ccccc5[C@]45C[C@@H]([C@@H]2[C@H]5O)N3[C@@H]1O [Ajmaline] | 1.39 | 0.849 | 1.04 | 0.914 | 0.486 | 1.05 |
| CC(NC(C)(C)C)C(=O)c1cccc(Cl)c1 (stereo unspecified) [Amfebutamone HCl] | 1.4 | 1.06 | 0.536 | 1.05 | 0.846 | 1.45 |
| CN1C[C@H](C(=O)N[C@]2(C)O[C@@]3(O)[C@@H]4CCCN4C(=O)[C@H](Cc4ccccc4)N3C2=O)C[C@@H]2c3cccc4[nH]cc(c34)C[C@H]21 [Dihydroergotamine Mesylate] | 1.1 | 1.93 | 0.862 | 1.05 | 1.1 | 1.25 |
| CN1[C@@H]2C[C@@H](OC(=O)[C@H](CO)c3ccccc3)C[C@H]1[C@@H]1O[C@@H]12 [Scopolamine HBr] | 1.07 | 0.645 | 0.406 | 0.816 | 0.391 | 1.01 |
| CN1[C@H]2C[C@H](OC(=O)[C@H](CO)c3ccccc3)C[C@@H]1[C@@H](O)C2 [Anisodamine Hydrobromide] | 0.645 | 0.397 | 2.62 | 1.12 | 0.513 | 0.688 |
| CN(C)C(=O)Oc1cccc([N+](C)(C)C)c1 [Neostigmine Bromide] | 1.45 | 0.931 | 0.914 | 0.963 | 0.858 | 1.53 |
| Cc1cc(C(C#N)c2ccc(Cl)cc2)c(Cl)cc1NC(=O)c1cc(I)cc(I)c1O (stereo unspecified) [Closantel] | 1.21 | 0.707 | 0.758 | 0.654 | 0.749 | 0.648 |
| CN(C)C(=O)Oc1ccc[n+](C)c1 [Pyridostigmine Bromide] | 0.816 | 0.961 | 0.672 | 0.846 | 0.726 | 0.777 |
| CC(=O)Nc1ccc(Cc2ccc(NC(C)=O)cc2)cc1 | 1.08 | 2.27 | 0.674 | 0.9 | 0.667 | 1.25 |
| Cc1cc(C2=NOC(c3cc(Cl)cc(Cl)c3)(C(F)(F)F)C2)ccc1C(=O)NCC(=O)NCC(F)(F)F (stereo unspecified) [Fluralaner] | 1.38 | 1.29 | 1.17 | 1.44 | 0.786 | 1.36 |
| S=C=NCc1ccccc1 [Benzyl isothiocyanate] | 4.42 | 2.5 | 3.41 | 2.02 | 3.28 | 1.82 |
| CC[C@@H](CO)NC(=O)[C@@H]1C=C2c3cccc4c3c(cn4C)C[C@H]2N(C)C1 [Methysergide Maleate] | 0.845 | 0.577 | 0.772 | 0.909 | 0.822 | 1.34 |
| CN1[C@@H]2C[C@@H](OC(=O)[C@H](CO)c3ccccc3)C[C@H]1[C@@H]1O[C@@H]12 [Scopolamine HBr trihydrate] | 1.03 | 1.25 | 1.17 | 1.06 | 0.452 | 0.796 |
| Cc1cccc(Cc2c[nH]cn2)c1C [Detomidine HCl] | 1.46 | 0.895 | 1.16 | 0.994 | 1.89 | 1.34 |
| Cl[TeH]1(Cl)(Cl)OCCO1.N | 1.48 | 1.83 | 2.01 | 1.31 | 1.27 | 2.09 |
| CCC1(c2cccc(O)c2)CCCCN(C)C1 (stereo unspecified) [Meptazinol HCl] | 1.46 | 1.09 | 0.6 | 0.726 | 0.404 | 0.921 |
| C[C@](O)(COc1ccc(C#N)cc1)C(=O)Nc1ccc(C#N)c(C(F)(F)F)c1 | 1.54 | 1.28 | 0.792 | 1.72 | 1.24 | 1.74 |

| SMILES | Euclidean distance (786-O) | Euclidean distance (A549) | Euclidean distance (DU145) | Euclidean distance (FB) | Euclidean distance (HEPG2) | Euclidean distance (OVCAR4) |
| --- | --- | --- | --- | --- | --- | --- |
| CO[C@H]1CC[C@@H](O[C@H]2C[C@H]([C@]3(C)CC[C@]4(C[C@H](O)[C@@H](C)[C@@H]([C@@H](C)/C=C(\C)C(=O)[C@H](C)C[C@H](C)C(=O)O)O4)O3)O[C@]3(O[C@@H]([C@H]4O[C@@](O)(CO)[C@H](C)C[C@@H]4C)C[C@@H]3C)[C@@H]2C)O[C@@H]1C [Nanchangmycin] | 3.94 | 1.41 | 2.28 | 4.66 | 3.85 | 1.11 |
| COc1ccc(C=O)cc1 [p-Anisaldehyde] | 1.24 | 0.754 | 0.627 | 0.751 | 0.785 | 1.16 |
| CC1(C)CC(O)CC(C)(C)N1[O] [Tempol] | 0.822 | 0.85 | 1.18 | 1.49 | 0.827 | 0.934 |
| COc1ccc2c(c1)[nH]c1c(C)nccc12 [Harmine hydrochloride] | 1.41 | 1.17 | 1.13 | 1.58 | 1.06 | 1.25 |
| C[C@H]1O[C@H](O[C@H]2[C@H](O)[C@@H](O)[C@@H](O)[C@H](O)[C@@H]2O)[C@@H](N)C[C@@H]1NC(=N)C(=O)O [Kasugamycin hydrochloride] | 1.08 | 0.816 | 0.855 | 1.2 | 0.528 | 0.934 |
| COc1cc2c(cc1OC)C1CC(=O)C(CC(C)C)CN1CC2 (stereo unspecified) [Tetrabenazine (Xenazine)] | 0.961 | 1.86 | 0.948 | 1.12 | 1.74 | 1.45 |
| CN(C)C(=O)Oc1cc(OC(=O)N(C)C)cc(C(O)CNC(C)(C)C)c1 (stereo unspecified) [Bambuterol HCl] | 0.701 | 0.719 | 1.13 | 1.12 | 0.521 | 1.48 |
| CC[C@H](C)[C@@H]([C@@H](CC(=O)N1CCC[C@H]1[C@H](OC)[C@@H](C)C(=O)N[C@H](C)[C@@H](O)c1ccccc1)OC)N(C)C(=O)[C@@H](NC(=O)[C@@H](NC)C(C)C)C(C)C [Monomethyl auristatin E (MMAE)] | 3.13 | 2.69 | 4.69 | 2.93 | 3.85 | 3.16 |
| CN1[C@@H]2CC[C@H]1C[C@@H](OC(=O)C(CO)c1ccccc1)C2 (stereo partly specified) [Atropine sulfate monohydrate] | 0.718 | 0.691 | 0.677 | 0.688 | 0.719 | 1.53 |
| CC(C)(C)[C@]1(O)CC2OC(=O)CC23C(=O)OC2OC(=O)[C@H](O)C231 (stereo partly specified) [Bilobalide] | 1 | 1.09 | 0.515 | 0.78 | 0.996 | 1.47 |
| C[C@@]12N[C@@H](Cc3ccccc31)c1ccccc12 [(-)-MK 801 Maleate] | 1 | 1.63 | 1.84 | 3.8 | 1.69 | 4.43 |
| CC[C@@H](C(N)=O)N1CCCC1=O [Levetiracetam] | 1.07 | 1.76 | 0.591 | 1.12 | 0.604 | 1.81 |
| COc1ccc2[nH]cc(CCN)c2c1 [5-Methoxytryptamine] | 0.978 | 0.912 | 0.758 | 1.38 | 0.952 | 0.882 |
| Cn1c(COP(=O)(NCCBr)NCCBr)cnc1[N+](=O)[O-] [Evofosfamide (TH-302)] | 1.45 | 2.69 | 0.904 | 1.3 | 1.86 | 2.84 |
| O=c1ccc2ccc3occc3c2o1 [Isopsoralen] | 1.25 | 0.993 | 0.786 | 1.02 | 0.495 | 1.1 |
| C#C[C@]1(OC(=O)CCCCCC)CC[C@H]2[C@@H]3CCC4=CC(=O)CC[C@@H]4[C@H]3CC[C@@]21C [Norethisterone Enanthate] | 2.37 | 2.5 | 3.85 | 1.34 | 2.23 | 1.22 |
| CC(C)(C)c1cc(C=C(C#N)C#N)cc(Br)c1O | 1.41 | 1.74 | 0.863 | 1.1 | 1.39 | 1.52 |
| N[C@@H](Cc1ccc(N(CCCl)CCCl)cc1)C(=O)O [Melphalan] | 2.91 | 2.76 | 1.19 | 2.75 | 2.72 | 2.13 |
| NC[C@H](CC(=O)O)c1ccc(Cl)cc1 [(R)-baclofen] | 1.58 | 1.05 | 0.675 | 1.01 | 0.87 | 1.1 |
| COCC1(CO)C(=O)C2CCN1CC2 (stereo unspecified) | 3.17 | 3.25 | 4.09 | 3.41 | 2.42 | 2.18 |
| CCCN1C[C@H](CSC)C[C@@H]2c3cccc4[nH]cc(c34)C[C@H]21 [Pergolide Mesylate] | 1.01 | 1.03 | 1.06 | 0.928 | 0.589 | 1.71 |
| CCC(=O)CCCCC[C@@H]1NC(=O)[C@H]2CCCCN2C(=O)[C@H]([C@@H](C)CC)NC(=O)[C@H](Cc2cn(OC)c3ccccc23)NC1=O [Apicidin] | 3.74 | 3.31 | 1.07 | 2.16 | 1.52 | 1.84 |
| CCOC(=O)Nc1ccc(NCc2ccc(F)cc2)cc1N [Retigabine 2HCl] | 0.771 | 1.35 | 0.995 | 0.958 | 0.601 | 0.882 |
